# Experimental data as given in the OligoGym collection.
# Molecular target: IREB2
# Test: pooled miR-30 sensor sort-seq; sequence = guide strand
# Details: shRNA
# Further: reference of the scale not given here.
row,Sequence,sensor-assay potency score (higher = more potent)
1,TAGTATAACATGTTCTTCCTCT,0.5
2,TAAAATTCCACAGGTAACCAAA,-1.05
3,TTTTCTTCAAAAACCACTCTTG,-0.106
4,TGTCACAGCAACTCTATCCTGA,0.64
5,TTCGAAACAATTTCACAGCTTT,1.18

# Molecular target: IRF2
# Test: as above
# Details: shRNA
row,Sequence,sensor-assay potency score (higher = more potent)
1,TTCTGCATAGGAAGACACGGGG,-0.312
2,TCTTGATTCTCAATGTTGCTGT,0.147
3,TTTGCCTTCAATATTCCTCTTC,0.432
4,TATCAGTCGTTTCGCTTTCTGC,-0.797
5,TTTCTTTATGCTTTTATCCTTG,-0.739
6,TTGCTCTCCTCTTTGATGGTGA,-0.593
7,AATCTCTTGATTCTCAATGTTG,-1.2
8,TTCAATATTCCTCTTCCGCCAG,-0.844
9,TTTCTGCATAGGAAGACACGGG,-0.335
10,TACAACTTGGCAAATGTCTGGC,0.449
11,TTTCCTTTCTTAGAAGGCCGTT,-0.36

# Molecular target: IRX2
# Test: as above
# Details: shRNA
row,Sequence,sensor-assay potency score (higher = more potent)
1,TCTTCGCTTTTGTTTCTCGGGG,-0.791
2,TACTTGTCCTTGCACTCCGAGC,-1.54
3,TCCTCGTCCTCATCTTCGCTTT,-1.22
4,TTGTCGGGACTCTCGTCCTTGC,-0.88
5,TAGTTTGTGTAGTTGCCGTAGA,0.0957
6,TTCGCTTTTGTTTCTCGGGGCC,-0.0873
7,TTCTTGGGCTCGTAGCCGCCGC,-1.6
8,TGTCCTTGCACTCCGAGCCCGA,-0.973
9,ATGGCTAGCATGATCTTCTCGC,-0.31
10,TTGTCCTTGCACTCCGAGCCCG,-1.01
11,ATCTTCGCTTTTGTTTCTCGGG,-1.09
12,TCTTTCTTGGGCTCGTAGCCGC,-1

# Molecular target: ISLR2
# Test: as above
# Details: shRNA
row,Sequence,sensor-assay potency score (higher = more potent)
1,TTGTCAGGGACTACACGCCGGG,-0.648
2,TTGACGCCTTCCTCTACGCGGG,-1.19
3,TTTGTAAGCGCAGTCCGCGAAC,-1.25
4,TTGAGCTCTGCGCTCTGGTTGA,-0.693
5,TTGCGCAGGTCGCTCCACGGAA,-1.26
6,TTTGGAACTAAAAACTAGGGGT,0.382
7,TAGCGCACCGAGTGCGTCCCGG,-1.05
8,TGAGCGTACTTGTCCACGCAGG,-1.13
9,TTTCCAAAGTCTTCGCTCGTTT,-0.577
10,TTGAAAACAACGAAAACAGGAA,-0.395
